The source of these data is the supplement of paper PMC6555819.

The assay has as its system VDR:RXRa (NR concentration 270 nM, RXRa partner concentration 90 nM). The assay can be described thus: PBM binding z-score (relative to random genomic background probes); higher = stronger binding; sequences stand for … in GC…GCGATTGACAGCGTAGAATGAAGG
Here is the method:
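Protein-binding microarray (Agilent 4x180K custom design, double-stranded 60-nt probes: 5' GC cap, 34-nt variable region, 24-nt constant primer region; full probe sequence given). Purified or IVT nuclear receptor:RXRα heterodimers (3:1 NR:RXRα, mostly 270:90 nM) or homodimers were incubated for 1 h in PBS with 2% milk and no ligand, then detected with Alexa488 antibodies. Fluorescence from o1-orientation probes (~5 replicates averaged) was converted to z-scores against 500 random hg19 background probes. Variable regions are seed direct-repeat (DR0–DR5) sites, all their single-nucleotide variants and half-site ablations.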
The sequence CCTTCCGGGTCAAGGTTATAGCACGGGTGGTACG returned a PBM binding z-score of 3.38.
ACACACAGGTGAGTGAAGGTAACTCAGCTGGACG displayed a PBM binding z-score of -0.0221.
GCTGCTAGGTCAGGTTGCTCAGCTAACGGGTACG: the PBM binding z-score came out at 0.0611.
Under ATCTCTAGGTAAAGATAGTTCATTGAATGCAAAT stands 2.07.
Under TCTTGTAGATCAGCAGGTCAAGAAAGCTGGCCAA stands 1.17; under TGAATGAGGTTATAAGAGCAGGGAACGTTGCAAA, 0.901.
CCTACTGGACCATCAGGTCATTGATATCAACGTT gave a PBM binding z-score of 2.24.
In turn, TCTTGTAGAGCAGCAGGTTAAGAAAGCTGGCCAA had a PBM binding z-score of -0.353.
TTACCACGGTGAAAGGTCGTTGATGCACGCCTTG displayed a PBM binding z-score of 1.99.
Take CCGACTGGGGCAGAAAGGTTACCGTACCATCCGG: the PBM binding z-score turned out to be 0.919.
GCGACTGGGGCAAAGCAGGTTACCAGAAGGTTGG yielded a PBM binding z-score of 0.13.
In turn, TGAGTGAGGTTATAAGATCAGGGAACGTTGCAAA had a PBM binding z-score of 0.806.
ACTATTAGTTGAGACGAGGGCAACTGATAGGTTG showed a PBM binding z-score of 0.583.
Turning to CCTAGTTGGTGAGGAGGTCACACACCGGATATGA, the PBM binding z-score is 3.46.
In turn, CCTCCGAGGACAACAGGAGGTCAGAGCTGCCAGA returned a PBM binding z-score of 2.27.
CAAACTAGGTCAAAGGTCAATGTCGAGCCAACCA registered a PBM binding z-score of 6.33.
In turn, TCTCGGAGGACACGAAAGCTCAGAGCTCGACATC registered a PBM binding z-score of -0.282.
As for CAAACTTGGTCACGAAAGGTCAAAGTCGAATGAC, the PBM binding z-score came to 5.37.
Take AGAATGAGCTTACCAAAGATCAGGGAAACGCTTG: the PBM binding z-score was -0.591.
AGTCAAAGTTCCTCTAGGTAACGTAAGATATGCT showed a PBM binding z-score of 0.145.
The sequence AGAATGAGGTTACCAAAGATCAGGTAAACGCTTG came in with a PBM binding z-score of 1.44.
TCATATAGGTAATACAGGTTAAAGTCGGCATCTA had a PBM binding z-score of 1.88.
CGTCCAAGGTCAATGCTAGGTCATTGAAAGCATT yielded a PBM binding z-score of 5.84.
The sequence CTACCAAGGGGAACAAGGTCGTTGATTACTATTC displayed a PBM binding z-score of 3.86.
The sequence TGAATGAGGTTACAGATCAGGGAACGTGGCGTCG came in with a PBM binding z-score of 0.932.
In turn, CGTCCAAGCTCAATGCTAGGTCAGTGAAAGCATT came in with a PBM binding z-score of -0.0498.
The sequence CCTTACGGGTCACTGACAGGTTATAGCATTTGGA came in with a PBM binding z-score of 3.8.
For GATACAGGGTCAGGGCCAGAGTACGCGTATTGAT, the PBM binding z-score stood at 3.14.
ACATACAGGTGAGTGAAGGTAACTCAGCTGGACG: the PBM binding z-score was 0.0169.
Sequence ACTAGCAGGCAAAGGGTCACTCAAGATTAGTCCG returned a PBM binding z-score of 2.98.
On to TCTGCTAGCTCAACGATGGTCAGCTAATCTGCTA, for which the PBM binding z-score was -0.662.
The sequence ACTTACGAGTCAACGAGGTTATAGCACGCGTATA gave a PBM binding z-score of 4.89.
In turn, CCGAGTAGGTTATGGGGCATTCTGGCAACGGTGA displayed a PBM binding z-score of -0.0151.
Sequence TCTGGTTGGTCACGGAGGTCACACACGACGGGTA had a PBM binding z-score of 5.92.
TCTGCTAGGTCAGTTGGCCAGCTAACGAGCTGCC: the PBM binding z-score was -0.113.
As to CTACCAAGTTGAACAAGGTCGTTGATTACTATTC, the PBM binding z-score was determined as 5.18.
The same measure for ATCTCTAGGTAACCAGTTCAGTGAAAGAGAGGAC: 1.16; for CTACCAAGGTGAACACGGTCGTTGATTACTATTC: 3.01.
For the sequence CGAACTAGGTCACCGGAAGGTCAAAGTCCGCATG, the PBM binding z-score was determined as 5.8.
Regarding GGTAGTTGGTCAGTAAAAGGTCACACACCGGTCG, the PBM binding z-score stood at 4.11.
